These results are taken from PubChem BioAssay AID886 (National Center for Advancing Translational Sciences (NCATS), 2007).

Several values for one entry are separate records, joined by “and”; a condition that tells them apart may be missing. Equal values may be shown once. Screen size: about 73,000 compounds; about 2,500 (3.4%) were called active. Inconclusive results (about 7%) are left out. Many of the other results were omitted from the sample, so actives are more common in it than they were. A number with no mark means an inactive call. Calls follow the shape of the dose curve; as a rule, active = well fitted inhibition curve with a large enough effect; inconclusive = small, poorly fitted or top-dose-only effect; inactive = no such curve, though single readings can be large or run the other way.
% is scaled to controls: 0 for no effect and ±100 for the full control effect; potency is read from the fitted curve at half-maximal effect.

Sequence of 3-hydroxyacyl-CoA dehydrogenase type-2 (Homo sapiens) (Q99714 whole entry, looked up): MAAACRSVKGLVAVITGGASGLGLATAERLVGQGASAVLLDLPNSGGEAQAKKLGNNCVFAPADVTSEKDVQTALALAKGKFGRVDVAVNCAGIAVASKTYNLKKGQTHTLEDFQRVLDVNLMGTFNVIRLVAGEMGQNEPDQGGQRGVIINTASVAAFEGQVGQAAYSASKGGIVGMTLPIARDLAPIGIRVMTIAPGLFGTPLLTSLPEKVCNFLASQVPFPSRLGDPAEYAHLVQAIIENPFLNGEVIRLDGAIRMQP
Sequence of 3-hydroxyacyl-CoA dehydrogenase type-2 (Homo sapiens) (Q99714 whole entry, looked up): as above

The target of this assay is 3-hydroxyacyl-CoA dehydrogenase type-2 (Homo sapiens) (UniProt Q99714). The assay is described as follows: qHTS Assay for Inhibitors of HADH2 (Hydroxyacyl-Coenzyme A Dehydrogenase, Type II). Also: nearly all actives have a fitted effect of over 60% in size. To be noted: recombinant HADH2, NADH fluorescence, beta-hydroxybutyryl-CoA; series mostly up to 57.1 µM; activity change, negative = inhibition: at the top concentration. In a few lines:
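NADH fluorescence (ex 360/em 450 nm) read every 30 s for 4 min; activity taken as last-minus-first time point difference. Enzyme 20 nM, NAD+ 1 mM, beta-hydroxybutyryl-CoA 90 uM, pH 9.0 Tris buffer.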
For orientation: In qHTS, concentration-response curves come from the screen itself.
For `COc1ccc(/C=C/NC(=O)c2ccc(OC)cc2)cc1`, the activity change, negative = inhibition is -13.3% [at 11.4 µM].
In the case of `CN(c1ccccc1)c1ccc(/C=c2\s/c(=C(/C#N)C(=O)C(C)(C)C)n(Cc3ccco3)c2=O)cc1`, the “activity change, negative = inhibition” value was -22.8%.
For `O=C(NCc1ccccn1)c1c(O)c2c([nH]c1=O)CCCC2`, the “activity change, negative = inhibition” value was 7.68%.
Consider `Cc1c(S(=O)(=O)O)ccc(N=Nc2c(O)c(C(=O)O)cc3ccccc23)c1Cl`, for which the activity change, negative = inhibition is 14% [at 11.4 µM].
As to `Fc1ccc(-c2ccc(-c3nn4c(-c5ccco5)nnc4s3)o2)cc1`, the “activity change, negative = inhibition” value was -24.2%.
For `Cc1cnc(CNc2ncncc2-c2ccccc2Cl)cn1`, the “activity change, negative = inhibition” value was -29.7%.
With `O=C(c1ccccc1)N1CCN(C(=O)N2CCCCC2)CC1`, the “activity change, negative = inhibition” value is 5.98%.
`CN1CCN(c2ncc3nc(-c4ccc(Cl)cc4)c(=O)n(-c4ccccc4)c3n2)CC1`: the “activity change, negative = inhibition” value was 43.8%.
For `Cn1c(=O)c(-c2ccccc2)nc2cnc(N3CCNCC3)nc21`, the “activity change, negative = inhibition” value is 7.59%.
Regarding `Cc1cc(C)cc(N)c1`, the “activity change, negative = inhibition” value was -4.7%.
In the case of `O=C(Nc1cccc(F)c1)N1CC2(CCN(C(=O)c3csnn3)CC2)C1`, the “activity change, negative = inhibition” value is -1.39%.
In the case of `COC(=O)[C@H]1C[C@@H]1[C@H](NC(=O)Oc1ccc(F)cc1)c1ccccc1`, the “activity change, negative = inhibition” value is 3.03%.
For the molecule `Cc1ccc(S(=O)(=O)NCc2nc3ccccc3c(=O)n2N)cc1`, the “activity change, negative = inhibition” value was 9.48%.
Turning to `CCCc1[nH]nc2c1C(c1ccc(OC)c(Cn3nc(C)c(Br)c3C)c1)C(C#N)=C(N)O2` (stereo unspecified), the “activity change, negative = inhibition” value was -1.8%.
In the case of `CN(C)CCSS(=O)(=O)O`, the activity change, negative = inhibition is 9.41% [at 11.4 µM].
On to `c1ccc2nc(C3=NCCN3)cnc2c1`, for which the “activity change, negative = inhibition” value is -2.79%.
The same measure, in the same setting: for `COC(=O)c1ccccc1NC(=O)c1ccccc1NS(C)(=O)=O` the value was -21.3%; for `C[C@@H](c1ccccc1)N1C(=O)[C@H]2[C@H]3[C@H](O)[C@H](O)C/C(=N/OC[C@@H](O)COCc4ccco4)[C@@H]3CC[C@@H]2C1=O`, 7.28% [at 11.4 µM].
Regarding `Cc1ccnc(N)c1`, the “activity change, negative = inhibition” value is 10.4%.
Still for that read-out and setting: under `NS(=O)(=O)c1cc(C(=O)O)c(Cl)c([N+](=O)[O-])c1Cl` stands 11.6% [at 11.4 µM]; under `CC(C)NC(=O)N1CCC2(CC1)CCN(C(=O)c1cccn1C)CC2`, -0.373%.
For `CC(C)c1cc(CN(C)C)c(O)c(C(C)(C)C)c1`, the activity change, negative = inhibition was -0.755% [at 11.4 µM].
For `O=C(CSc1nnc(-c2ccc(NS(=O)(=O)c3ccccc3)cc2)o1)NCC1CCCO1` (stereo unspecified), the “activity change, negative = inhibition” value was -10.8%.
As for `Cn1c(-c2ccco2)nc2cc3ccccc3cc21`, the Potency is 31.6 µM (active).
Regarding `CN1CCC(CNC(=O)c2ccc(-n3c(=O)c(=O)[nH]c4ccccc43)cc2)CC1`, the “activity change, negative = inhibition” value was -0.499%.
Regarding `O=c1oc2cc(O)ccc2cc1-c1ccc(F)cc1`, the “activity change, negative = inhibition” value is 15.3%.
As for `COc1cccc(Cn2c(=O)c(CCc3ccccc3)nc3cnc(N(C)C)nc32)c1`, the “activity change, negative = inhibition” value is 9.43%.
Turning to `Cc1ccc(OCC(=O)Nc2ccc(-c3nc4ncccc4o3)cc2)cc1`, the “activity change, negative = inhibition” value is -29.8%.
With `CC1=C(C(=O)OCc2ccccc2)C(c2ccc(C(F)(F)F)cc2)NC(=O)N1CCCCCC(=O)O` (stereo unspecified), the “activity change, negative = inhibition” value was 6.51%.
As for `O=C(NCc1ccc2c(c1)OCO2)c1ccc2c(c1)C(=O)N(CC1CCCO1)C2=O` (stereo unspecified), the “activity change, negative = inhibition” value is -0.581%.
For the molecule `c1ccc2c(Nc3ccncc3)nc(-c3ccc4c(c3)OCO4)nc2c1`, the Potency is 25.1 µM (active).
On to `Cc1cc2c(cc1C)NC1=C(N2)O[C@H](c2c[nH]c3ccc(COc4ccccc4)cc23)C1=O`, for which the activity change, negative = inhibition was 0.634% [at 11.4 µM].
For the molecule `c1ccc(CSc2nnc(-c3ccco3)c(-c3ccco3)n2)cc1`, the Potency is 5.01 µM (active).
Regarding `Cc1cccn2c(=O)c3cc(C#N)c(=O)n(CCCN4CCOCC4)c3nc12`, the Potency was 31.6 µM (active).
Consider `COc1cccc([C@H](O)Cn2cc(-c3ccc(CON=C(C)C)cc3)nn2)c1`, for which the activity change, negative = inhibition is 4.01% [at 11.4 µM].
Take `Cc1cccn2c(=O)c3cc(C#N)c(=NC(=O)c4cccnc4)n(CC4CCCO4)c3nc12` (stereo unspecified): the Potency was 25.1 µM (active).
With `COC(=O)[C@@]1(Cc2ccc(F)cc2)[C@H]2c3cc(C(=O)N4CCCC4)n(Cc4ccc(OC(F)(F)F)cc4)c3C[C@H]2CN1C(=O)c1ccccc1`, the Potency result is “inactive”.
For the molecule `O=C(Nc1nc(-c2ccncc2)cs1)C1COc2ccccc2O1` (stereo unspecified), the Potency was 1 µM (active).
On to `CN1C(=O)c2ccc(NC(=O)C3CCCCC3)cc2C1=O`, for which the “activity change, negative = inhibition” value is 3.73%.
On to `COCCn1nnnc1C(c1cc2ccc(OC)cc2[nH]c1=O)N1CCc2ccccc2C1` (stereo unspecified), for which the “activity change, negative = inhibition” value was -7.76%.
For `Cc1nc2cnc(N3CCNCC3)nc2n(Cc2ccc(F)cc2)c1=O`, the “activity change, negative = inhibition” value was -1.77%.
On to `Fc1ccc(-c2nnc3sc(-c4ccc5c(c4)OCO5)nn23)cc1`, for which the Potency was 25.1 µM (active).
Regarding `COc1ccc(N2CCN(C(c3cc4ccc(C)cc4[nH]c3=O)c3nnnn3C3CCCC3)CC2)cc1` (stereo unspecified), the “activity change, negative = inhibition” value was 1.4%.
Take `C[C@@H]1O[C@@H](O[C@@H]2[C@@H](O)[C@H](OCCc3ccc(O)c(O)c3)O[C@H](CO[C@@H]3O[C@H](CO)[C@@H](O)[C@H](O)[C@H]3O)[C@H]2OC(=O)/C=C/c2ccc(O)c(O)c2)[C@H](O)[C@H](O)[C@H]1O`: the Potency is 0.1 µM (active).
As for `CC(C)C1N=C2c3ccccc3N=C(SCC(=O)c3ccc(O)c(O)c3)N2C1=O` (stereo unspecified), the Potency result is “inactive”.
Take `C=C(C)C1CC=C(C)C(O)C1` (stereo unspecified): the “activity change, negative = inhibition” value was 1.28%.
Regarding `Cc1cc(C)c2c(n1)nn1c(N3CCOCC3)cc(C)nc21`, the Potency is 25.1 µM (active).
For `CCCCC(=O)Nc1ccc2c(c1)OCCO2`, the “activity change, negative = inhibition” value is -4.77%.
Turning to `CCC[C@H]1C(=O)N2C(N(C)C)=Nc3ccc(C)cc3N2C1=O`, the activity change, negative = inhibition was 2.69% [at 25.6 µM].
For `CCCCc1cc(=O)oc2cc(C)cc(OCc3nn[nH]n3)c12`, the Potency is 25.1 µM (active).
For `CCOC(=O)c1cc2ccccc2nc1C`, the “activity change, negative = inhibition” value is 3.8%.
Regarding `CCN1CCCC1CNC(=O)c1cc2c(=O)n(C)c3ccccc3c2n1C` (stereo unspecified), the Potency is 31.6 µM (active).
As for `O=C(Nc1cc(N2CCOCC2)ncn1)NC1(C(F)(F)F)Oc2ccc(Cl)cc2O1` (stereo unspecified), the Potency was 3.16 µM (active).
Turning to `CO[C@@H]1COC(=O)C/C=C\[C@H](C)[C@@H](NS(=O)(=O)c2ccc(C)cc2)COC(=O)C/C=C\[C@@H]1C`, the activity change, negative = inhibition was 6.59% [at 11.4 µM] and 13.2% [at 11.4 µM].
For `CCCn1c(-c2ccc(F)cc2)nc2c(NCC3CCCN3CC)nc(C)nc21` (stereo unspecified), the “activity change, negative = inhibition” value was 7.86%.
Take `Nc1ccc2[nH]cc(CCC(=O)O)c2c1`: the activity change, negative = inhibition was -22.6% [at 11.4 µM].
